Pf growth 48h = inhibits P. falciparum growth in the first generation, 48 h; 310,000 tested, 5.9% active; Potency, µM (series often up to 28.7 µM), for inactives: at the top dose activity change, negative = inhibition, usual class: inhibitors; P. falciparum luciferase growth in erythrocytes, 48 h; AID 504832; also: potency is read from the fitted curve at half-maximal effect; % is scaled to controls: 0 for no effect and ±100 for the full control effect
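Here the parasites carry a stable luciferase gene and grow inside erythrocytes in Albumax-based RPMI medium with compound for one erythrocytic cycle. Activity is scored as loss of luminescent signal.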
Sm TGR block = inhibitors of Schistosoma mansoni thioredoxin glutathione reductase; Q962Y6; purified TGR, DTNB reduction, TNB absorbance 405 nm; Potency, µM (doses to about 114 µM), without a hit: at the highest dose activity change, negative = inhibition, actives largely listed as inhibitors; 360,000 tested, 3% active; also: potency is read from the fitted curve at half-maximal effect; % is scaled to controls: 0 for no effect and ±100 for the full control effect; nearly all actives have a fitted effect of over 60% in size
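Kinetic colorimetric format: TGR-catalysed, NADPH-driven DTNB reduction monitored via TNB absorbance. Enzyme dispensed at 20 nM; compound exposure 15 min at room temperature before reaction start.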
Shiga toxin inh = blocks Shiga toxin action in Vero cells; Vero cells, Shiga toxin protein synthesis inhibition reporter; inhibition, % at 38.7 µM; 290,000 tested, 9.2% active; in the data active = inhibition mostly above about 28%, no sharp cut-off; inactive = mostly below about 43%; also: 0% is about no effect
Cycloheximide cs = affects cycloheximide protein synthesis inhibition readout, counter-screen | cell reporter, cycloheximide protein synthesis inhibition counterscreen | max response, % | 300,000 tested, 12% active | AID 2314; in the data active = max response mostly above about 13%, no sharp cut-off; inactive = mostly below about 14%; also: read at 38.3 µM for the half of the compounds with a filed dose; 0% is about no effect
NS1 inh = influenza NS1 inhibition. Potency, µM (titrated, usually from 46.1 µM), without a hit: at the highest dose activity, positive = more growth. 270,000 tested, 0.4% active; calls by dose curve; also: potency is read from the fitted curve at half-maximal effect; actives are rising curves; nearly all actives have a fitted effect of over 50% in size
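OD600 was taken as the measure of yeast growth restored by compound in an NS1-expressing S. cerevisiae strain. Cells had been washed out of glucose medium and diluted 1:100 into galactose -URA medium, pH 6.0.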
Pf growth 96h = inhibits malaria parasite growth, 96 h | Potency, µM (doses to about 28.7 µM), inactives show at the top dose activity change, negative = inhibition, hits mostly inhibitors | 320,000 tested, 6.9% active | AID 504834 | P. falciparum luciferase reporter growth, 96 h; also: potency is read from the fitted curve at half-maximal effect; % is scaled to controls: 0 for no effect and ±100 for the full control effect
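96 h incubation, 37 C, 5% CO2, of luciferase-reporter P. falciparum-infected RBCs (2% hematocrit, 0.05% parasitemia final) with test compounds; endpoint luminescence.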
* hit, by the source's call; u = inconclusive; x = no result given; [ ] = remark or other dose. A selection: hits, their analogues and other compounds. The true share with any hit is near 21%. Unless noted, calls follow the shape of the dose curve; as a rule, active = well fitted curve in the direction sought with a large enough effect; inconclusive = small, poorly fitted or top-dose-only effect, or another doubt; inactive = no such curve, though single readings can be large; an effect the other way counts as inactive or inconclusive.

SMILES	Pf growth 48h	Sm TGR block	Shiga toxin inh	Cycloheximide cs	NS1 inh	Pf growth 96h
O=C(CCc1nnc(Cc2cccc(C(F)(F)F)c2)o1)NCC(F)(F)F	9%	1%[57.1 µM]	16	1	3%	u
O=C1c2oc3ccc(F)cc3c(=O)c2C(c2cccc([N+](=O)[O-])c2)N1CCCN1CCOCC1 (centres undefined)	x	0%	x	x	x	x
Cc1ccc(NCC(=O)N/N=C/c2cc3ccccc3nc2Cl)cc1	u	11%	21	12	16%	40%
COc1cccc(C(C)NC(=O)Nc2cc(Cl)ccc2OC)c1 (centres undefined)	u	4%	-9	2	3%	11%
O=C(O)c1ccc(NC(=O)c2cn(-c3ccccc3)nc2-c2ccccc2)cc1	25%	x	56*	21*	-2%	-5%
CN1CCN(c2nc(-c3cccs3)cs2)CC1	41%	-12%	61	27*	x	47%
c1ccc2c(c1)CC/C2=N/Nc1nc2ccccc2[nH]1	2.6µM*	-3%	119*	47*	x	u
Cc1ccc(NC(=O)c2cc3c(-c4ccccc4)nn(-c4ccccc4)c3s2)cc1	x	-2%	x	x	x	x
O=C(OC(C(=O)NC1CCCC1)c1ccccn1)c1cccs1 (centres undefined)	6%	2%	-4	-1	-5%	19%
O=C(Oc1ccc(F)cc1)c1cccnc1	-22%	28%	-5	3	5%	u
C=CC(=O)O	-4%	x	x	x	x	-20%
COCCCNc1nc2nonc2nc1N1C[C@H]2CC[C@H]1C2	-17%	1%	-2	2	1%	u
Cc1c2cnn(CC(=O)Nc3ccc(F)cc3F)c(=O)c2c(C)n1Cc1cccc(Cl)c1	x	-8%	x	x	x	x
C=CCOC(=O)C1=C(C)NC(SCC(=O)NC(=O)OCC)=C(C#N)C1c1cccnc1 (centres undefined)	10µM*	40µM*	-7	-1	3%	4%
CCOC(=O)C1CCN(S(=O)(=O)c2ccc3c(c2)CC(=O)N3C)CC1	2.1µM*	-22%	-7	-3	u	-6%
CN(C)C(=S)SCC(=O)Nc1ccc(Cl)cc1Cl	20%	-1%	110*	24*	-22%	17%
O=C(Nc1ccc2nc3ccccc3nc2c1)c1ccc(Br)cc1	-2%	-10%	5	6	4%	u
CN(CC(=O)N1CCN(Cc2ccccc2)CC1)S(=O)(=O)c1ccc(F)cc1	4%	-25%	2	1	-12%	12µM*
C[N+]1(C)CCC(=C(c2ccccc2)c2ccccc2)CC1	4.1µM*	0%	x	x	x	5.9µM*
COc1ccc(CCc2nnc(CCC(=O)NCC3CCCO3)o2)cc1 (centres undefined)	23%	1%	13	7	10%	-17%
COc1ccc(OC(=O)c2cc3ccccc3o2)cc1	6%	1%	48	16	-8%	u
CCOc1ccccc1NC(=S)N1C2CCC1CC(NC(=O)NC13CC4CC(CC(C4)C1)C3)C2 (centres undefined)	u	4%	4	6	19%	u
C/C(CC(=O)Nc1cccc2c1CCCC2)=N\NC(=O)COc1ccccc1	12%	25%	-1	1	8%	2.1µM*
CCOc1cccc(C2c3c(oc4ccc(F)cc4c3=O)C(=O)N2CCOC)c1 (centres undefined)	x	-3%	x	x	x	x
CCOC(=O)c1c(CN(C)C)oc2cc(CN(C)C)c(O)c(CSc3ccccc3)c12	0.37µM*	-20%	-16	8	10%	2.3µM*
SMILES	Pf growth 48h	Sm TGR block	Shiga toxin inh	Cycloheximide cs	NS1 inh	Pf growth 96h
Oc1cccc(NC(=S)Nc2ccccc2)c1	54%	16µM*	-6	7	3%	128%
COc1ccc(NC(=O)CN(C)C(=O)c2sc3cc(Cl)ccc3c2Cl)cc1	u	u	x	x	x	-1%
Oc1oc(-c2ccco2)nc1C=Nc1ccccc1	12%	-30%	99*	19*	-63%	18%
O=C(NCCCn1ccnc1)c1cccc(Br)c1	17%	-28%	-6	-4	5%	14%
COc1ccc(C(=O)NCc2ccc3c(c2)CCN3C(C)=O)cc1OC	x	-8%	x	x	x	x
Cc1cc(-c2nnc(SCC(=O)Nc3nccs3)o2)no1	u	-7%	43*	20*	u	14%
CCOc1ccc2nc(N3CCOCC3)nc(C)c2c1	171%	0%	99*	53*	-11%	9%
O=C(/C=C/c1cccc(Cl)c1)c1ccc([N+](=O)[O-])o1	u	0.71µM*	x	x	x	u
CC(=O)c1ccccc1NC(=O)CCNC(=O)c1ccco1	9%	-25%	27	18*	-14%	11%
Cc1cc(NC(=O)c2cc([N+](=O)[O-])ccc2Cl)no1	u	-28%	-9	-2	-5%	-21%
CCCCC/C=N/NC(=O)c1[nH]c2ccc([N+](=O)[O-])cc2c1C	u	5%	-10	0	3%	10µM*
Oc1ccc2ccccc2c1CN1CCN(C/C=C/c2ccccc2)CC1	u	2.8µM*	-4	2	-21%	9.3µM*
COc1ccc(CN2CCOCCOCCOCCOCC2)cc1	31%	-10%	4	2	8%	22%
CCc1ccc(-c2cc(C(=O)NCc3ccccn3)c3ccccc3n2)cc1	34%	5%	92*	64*	-13%	u
Cc1nc(SCC(=O)Nc2nsc(-c3ccc(C(C)(C)C)cc3)n2)c2c3c(sc2n1)CCCC3	x	-1%	x	x	x	x
COc1ccccc1Nc1nnc(SCC(=O)N2CCCC2)s1	-13%	1%	86	33*	-5%	x
O=C(O)CCSSCCC(=O)O	30%	2%	x	x	x	49%
Cn1c(-c2ccc(F)cc2)cnc1NCc1ccccc1F	u	u	19	17*	8%	-28%
CC(=O)Nc1ccccc1OCc1cc(=O)n2c3c(sc2n1)CCCC3	x	1%	x	x	x	x
CCC(=O)N1CCN(CCN=CC2=C(O)CC(C)(C)CC2=O)CC1	-14%	45µM*	-15	2	0%	x
CC(=O)N1CCOc2cc(S(=O)(=O)NCc3ccc(C)cc3)c(C)cc21	x	6%	x	x	x	x
O=C(NCCCN1CCN(c2ccccc2)CC1)c1ccc2nc(CCc3ccccc3)oc2c1	x	3%	x	x	x	x
Cc1ccc(S(=O)(=O)CC(=O)Nc2nc3c(C)cc(C)cc3s2)cc1	x	-5%	x	x	x	x
CC12CC3CC(C)(C1)CC(C(=O)N1CCCC1)(C3)C2	u	4%	-12	-4	-17%	12µM*
Cc1ccc(S(=O)(=O)Nc2cccc(-c3ccc(N4CCCCC4)nn3)c2)s1	x	1%	x	x	x	x
CC(=O)Nc1cc(C(=O)N2CCC3(CC2)OCCO3)ccc1S(=O)(=O)c1ccc(C)cc1	14%	11%	-7	-2	-3%	18%
CC(=O)c1ccc(NC(=O)CSc2nnc3ccc(-c4ccccn4)nn23)cc1	50%	-2%	x	x	x	76%
CC1(C)Cc2c(cnn2-c2ccc(F)cc2)C(NC(=O)c2ccco2)C1 (centres undefined)	58%	2%	22*	13	1%	-20%

Bioassay records deposited in PubChem by National Center for Advancing Translational Sciences (NCATS).
